# Assay results from paper PMC7862700, “An all-to-all approach to the identification of sequence-specific readers for epigenetic DNA modifications on cytosine”.
# Experiments:
# Assay in all cases: DAPPL (digital affinity profiling via proximity ligation, sequencing); 10 mM Tris-HCl pH 7.5, 50 mM NaCl, 1 mM DTT, 4% glycerol, room temperature, 30 min; GST-TFs on glutathione beads, 16-mer random dsDNA library, 0.1% formaldehyde crosslink after washing; high values mean tight binding
# FLI1 = molecular target: T1, FLI1 (Homo sapiens, UniProt Q01543 1-452); conditions: protein: recombinant; tags: N-terminal GST; dsDNA, one strand shown
# T1 sequence: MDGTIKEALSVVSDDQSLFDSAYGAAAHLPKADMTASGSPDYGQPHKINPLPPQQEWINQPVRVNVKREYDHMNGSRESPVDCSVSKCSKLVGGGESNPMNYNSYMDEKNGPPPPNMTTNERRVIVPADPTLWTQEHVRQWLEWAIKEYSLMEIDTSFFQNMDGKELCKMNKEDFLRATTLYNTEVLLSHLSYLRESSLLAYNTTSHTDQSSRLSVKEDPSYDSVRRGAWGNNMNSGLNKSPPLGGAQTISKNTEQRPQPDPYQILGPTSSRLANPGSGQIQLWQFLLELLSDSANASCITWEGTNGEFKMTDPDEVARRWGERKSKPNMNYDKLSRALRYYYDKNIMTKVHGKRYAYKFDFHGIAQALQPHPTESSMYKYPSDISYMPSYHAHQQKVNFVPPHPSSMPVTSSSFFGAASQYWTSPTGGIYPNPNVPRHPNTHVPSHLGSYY
# Summary of the method: (§1)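 Sequencing on an Illumina NextSeq500 followed washing, crosslinking with 0.1% formaldehyde, proximity ligation (BsaI/T4 ligase, 1 h, 37 °C) and PCR amplification of pools that had been incubated for 30 min at room temperature with 200 nmole of a random double-stranded 16-mer DNA library in Tris/NaCl/DTT/glycerol buffer. Each pool held DNA-barcoded human transcription factors, expressed in yeast as GST fusions and captured on glutathione beads, plus a tag-only sample. Binding signal is a hexamer's read frequency for a factor divided by its frequency in the tag-only sample.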
# ELK1 = molecular target: T2, ELK1 (Homo sapiens, UniProt P19419 1-428); conditions: protein: recombinant; tags: N-terminal GST; dsDNA, one strand shown
# T2 sequence: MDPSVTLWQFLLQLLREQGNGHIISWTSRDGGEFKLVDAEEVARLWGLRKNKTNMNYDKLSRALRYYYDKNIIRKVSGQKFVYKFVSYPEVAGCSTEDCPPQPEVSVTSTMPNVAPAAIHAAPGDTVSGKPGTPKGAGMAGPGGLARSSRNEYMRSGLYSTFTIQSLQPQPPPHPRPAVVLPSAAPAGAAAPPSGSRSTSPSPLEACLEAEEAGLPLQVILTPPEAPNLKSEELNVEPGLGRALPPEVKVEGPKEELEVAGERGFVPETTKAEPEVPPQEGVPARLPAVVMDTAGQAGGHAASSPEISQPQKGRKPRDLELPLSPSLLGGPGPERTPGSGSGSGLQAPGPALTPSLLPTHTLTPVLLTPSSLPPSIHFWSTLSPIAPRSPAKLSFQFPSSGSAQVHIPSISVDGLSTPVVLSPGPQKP
# Summary of the method: as §1
# GABPA = molecular target: T3, GABPA (Homo sapiens, UniProt Q06546 1-454); conditions: protein: recombinant; tags: N-terminal GST; dsDNA, one strand shown
# T3 sequence: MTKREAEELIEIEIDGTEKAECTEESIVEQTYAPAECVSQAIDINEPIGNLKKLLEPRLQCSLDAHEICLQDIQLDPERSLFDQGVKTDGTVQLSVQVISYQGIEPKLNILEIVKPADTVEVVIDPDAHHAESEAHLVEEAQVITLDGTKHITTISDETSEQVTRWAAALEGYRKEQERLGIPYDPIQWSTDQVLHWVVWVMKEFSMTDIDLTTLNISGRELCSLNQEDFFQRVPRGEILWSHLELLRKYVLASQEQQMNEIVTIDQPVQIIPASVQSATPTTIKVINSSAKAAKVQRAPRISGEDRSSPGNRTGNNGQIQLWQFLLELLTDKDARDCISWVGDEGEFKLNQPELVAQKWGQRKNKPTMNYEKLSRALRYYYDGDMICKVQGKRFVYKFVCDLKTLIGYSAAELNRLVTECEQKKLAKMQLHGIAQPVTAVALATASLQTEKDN
# Summary of the method: as §1
# ERG = molecular target: T4, ERG (Homo sapiens, UniProt P11308 1-479); conditions: protein: recombinant; tags: N-terminal GST; dsDNA, one strand shown
# T4 sequence: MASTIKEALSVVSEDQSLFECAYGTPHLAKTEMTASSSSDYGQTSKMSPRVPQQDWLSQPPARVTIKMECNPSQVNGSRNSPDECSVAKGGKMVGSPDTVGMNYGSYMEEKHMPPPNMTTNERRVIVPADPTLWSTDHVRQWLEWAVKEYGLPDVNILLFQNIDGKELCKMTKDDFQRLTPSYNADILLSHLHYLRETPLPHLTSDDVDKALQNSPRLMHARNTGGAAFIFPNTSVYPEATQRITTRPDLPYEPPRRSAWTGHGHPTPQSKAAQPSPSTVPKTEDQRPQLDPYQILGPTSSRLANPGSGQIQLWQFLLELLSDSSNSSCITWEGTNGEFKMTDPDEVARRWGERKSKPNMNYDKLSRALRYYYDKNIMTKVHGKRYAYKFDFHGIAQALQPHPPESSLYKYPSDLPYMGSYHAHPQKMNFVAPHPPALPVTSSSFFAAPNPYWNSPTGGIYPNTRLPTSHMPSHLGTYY
# Summary of the method: as §1
# ELF1 = ELF1 (Homo sapiens, UniProt P32519 1-619); conditions: protein: recombinant; tags: N-terminal GST; dsDNA, one strand shown
# Sequence of ELF1 (P32519 whole entry): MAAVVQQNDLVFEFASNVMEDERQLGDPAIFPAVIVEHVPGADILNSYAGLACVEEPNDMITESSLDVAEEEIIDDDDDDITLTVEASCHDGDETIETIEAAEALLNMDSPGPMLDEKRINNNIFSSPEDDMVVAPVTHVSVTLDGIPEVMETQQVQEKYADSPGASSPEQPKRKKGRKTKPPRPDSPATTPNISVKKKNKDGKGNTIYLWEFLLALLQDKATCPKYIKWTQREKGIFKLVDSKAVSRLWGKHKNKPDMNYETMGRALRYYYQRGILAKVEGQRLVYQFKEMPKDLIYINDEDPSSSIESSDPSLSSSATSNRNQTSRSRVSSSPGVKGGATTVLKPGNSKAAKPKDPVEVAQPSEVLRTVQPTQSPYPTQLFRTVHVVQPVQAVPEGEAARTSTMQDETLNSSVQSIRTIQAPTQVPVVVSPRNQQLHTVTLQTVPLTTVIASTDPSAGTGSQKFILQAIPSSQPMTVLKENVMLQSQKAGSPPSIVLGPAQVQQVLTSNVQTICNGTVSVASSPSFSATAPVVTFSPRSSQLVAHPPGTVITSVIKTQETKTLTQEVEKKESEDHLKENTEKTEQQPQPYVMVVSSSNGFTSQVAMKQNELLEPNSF
# Summary of the method: as §1
# EHF = molecular target: T5, EHF (Homo sapiens, UniProt Q9NZC4 1-300); conditions: protein: recombinant; tags: N-terminal GST; dsDNA, one strand shown
# T5 sequence: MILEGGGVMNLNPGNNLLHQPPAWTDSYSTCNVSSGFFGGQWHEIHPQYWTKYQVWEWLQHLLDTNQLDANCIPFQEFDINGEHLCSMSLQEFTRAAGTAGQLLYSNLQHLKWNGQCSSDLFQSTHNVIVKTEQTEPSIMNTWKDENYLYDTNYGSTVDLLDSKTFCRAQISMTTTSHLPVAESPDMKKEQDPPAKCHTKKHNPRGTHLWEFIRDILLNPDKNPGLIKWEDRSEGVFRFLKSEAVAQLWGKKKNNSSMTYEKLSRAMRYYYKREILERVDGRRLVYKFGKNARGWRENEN
# Summary of the method: as §1
# SPI1 = SPI1 (Homo sapiens, UniProt P17947 1-270); conditions: protein: recombinant; tags: N-terminal GST; dsDNA, one strand shown
# Summary of the method: as §1
# SPIB = SPIB (Homo sapiens, UniProt Q01892 1-262); conditions: protein: recombinant; tags: N-terminal GST; dsDNA, one strand shown
# Sequence of SPIB (Q01892 whole entry): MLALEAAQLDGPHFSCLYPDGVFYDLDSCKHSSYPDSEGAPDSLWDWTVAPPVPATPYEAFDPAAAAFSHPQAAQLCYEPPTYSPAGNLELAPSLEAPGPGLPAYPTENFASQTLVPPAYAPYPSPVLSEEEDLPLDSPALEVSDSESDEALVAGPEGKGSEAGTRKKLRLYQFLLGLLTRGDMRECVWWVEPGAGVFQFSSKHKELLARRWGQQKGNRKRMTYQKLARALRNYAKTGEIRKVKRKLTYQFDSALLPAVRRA
# Summary of the method: as §1
# ELK3 = molecular target: T6, ELK3 (Homo sapiens, UniProt P41970 1-407); conditions: protein: recombinant; tags: N-terminal GST; dsDNA, one strand shown
# T6 sequence: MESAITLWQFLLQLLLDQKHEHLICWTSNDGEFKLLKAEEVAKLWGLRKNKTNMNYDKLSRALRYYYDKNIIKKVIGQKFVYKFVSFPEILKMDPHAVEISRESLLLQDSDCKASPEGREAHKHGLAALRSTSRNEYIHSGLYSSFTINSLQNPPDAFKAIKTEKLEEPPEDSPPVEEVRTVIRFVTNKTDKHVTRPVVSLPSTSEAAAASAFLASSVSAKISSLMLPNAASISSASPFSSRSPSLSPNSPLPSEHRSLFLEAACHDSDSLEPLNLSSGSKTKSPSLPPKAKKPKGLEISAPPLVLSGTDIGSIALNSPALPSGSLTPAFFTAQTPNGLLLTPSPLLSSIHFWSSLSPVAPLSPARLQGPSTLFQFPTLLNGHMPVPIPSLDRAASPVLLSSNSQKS
# Summary of the method: as §1
# FEV = molecular target: T7, FEV (Homo sapiens, UniProt Q99581 1-238); conditions: protein: recombinant; tags: N-terminal GST; dsDNA, one strand shown
# T7 sequence: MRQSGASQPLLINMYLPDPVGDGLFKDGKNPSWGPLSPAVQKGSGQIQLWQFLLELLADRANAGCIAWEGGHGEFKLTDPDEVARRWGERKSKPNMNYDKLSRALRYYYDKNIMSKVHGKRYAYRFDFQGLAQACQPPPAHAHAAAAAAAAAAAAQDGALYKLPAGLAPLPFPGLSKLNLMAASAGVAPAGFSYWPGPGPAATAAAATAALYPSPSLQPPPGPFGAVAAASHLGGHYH
# Summary of the method: as §1
# ETV5 = ETV5 (Homo sapiens, UniProt P41161 1-510); conditions: protein: recombinant; tags: N-terminal GST; dsDNA, one strand shown
# Sequence of ETV5 (P41161 whole entry): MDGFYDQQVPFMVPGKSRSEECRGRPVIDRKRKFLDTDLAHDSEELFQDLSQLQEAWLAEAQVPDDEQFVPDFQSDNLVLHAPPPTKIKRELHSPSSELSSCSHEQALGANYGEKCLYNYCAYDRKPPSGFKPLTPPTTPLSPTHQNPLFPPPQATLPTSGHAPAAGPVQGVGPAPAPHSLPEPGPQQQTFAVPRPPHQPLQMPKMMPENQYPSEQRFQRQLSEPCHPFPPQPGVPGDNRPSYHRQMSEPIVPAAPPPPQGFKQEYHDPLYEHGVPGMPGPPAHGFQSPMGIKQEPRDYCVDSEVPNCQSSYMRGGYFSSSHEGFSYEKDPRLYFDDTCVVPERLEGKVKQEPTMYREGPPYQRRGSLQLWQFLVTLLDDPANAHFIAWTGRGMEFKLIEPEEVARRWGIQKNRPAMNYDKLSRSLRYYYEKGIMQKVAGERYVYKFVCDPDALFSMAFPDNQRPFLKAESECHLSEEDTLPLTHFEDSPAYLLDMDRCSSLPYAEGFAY
# Summary of the method: as §1
# HSF1 = HSF1 (Homo sapiens, UniProt Q00613 1-529); conditions: protein: recombinant; tags: N-terminal GST; chain copies: 3; dsDNA, one strand shown
# Sequence of HSF1 (Q00613 whole entry): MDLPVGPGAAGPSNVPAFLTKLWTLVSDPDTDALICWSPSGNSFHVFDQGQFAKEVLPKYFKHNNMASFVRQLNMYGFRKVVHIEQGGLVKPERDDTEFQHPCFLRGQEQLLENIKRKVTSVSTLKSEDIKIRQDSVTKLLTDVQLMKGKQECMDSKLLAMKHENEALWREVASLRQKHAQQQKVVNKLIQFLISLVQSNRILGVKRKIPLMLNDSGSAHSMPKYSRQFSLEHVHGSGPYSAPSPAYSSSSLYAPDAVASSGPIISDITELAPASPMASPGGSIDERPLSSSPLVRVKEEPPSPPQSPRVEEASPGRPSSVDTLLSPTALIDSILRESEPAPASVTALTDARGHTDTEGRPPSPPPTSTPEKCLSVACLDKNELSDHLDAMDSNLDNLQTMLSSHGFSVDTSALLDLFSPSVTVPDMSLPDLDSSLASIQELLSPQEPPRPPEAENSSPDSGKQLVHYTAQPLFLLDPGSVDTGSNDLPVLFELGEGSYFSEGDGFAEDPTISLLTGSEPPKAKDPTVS
# Summary of the method: as §1
# SPIC = molecular target: T8, SPIC (Homo sapiens, UniProt Q8N5J4 1-248); conditions: protein: recombinant; tags: N-terminal GST; dsDNA, one strand shown
# T8 sequence: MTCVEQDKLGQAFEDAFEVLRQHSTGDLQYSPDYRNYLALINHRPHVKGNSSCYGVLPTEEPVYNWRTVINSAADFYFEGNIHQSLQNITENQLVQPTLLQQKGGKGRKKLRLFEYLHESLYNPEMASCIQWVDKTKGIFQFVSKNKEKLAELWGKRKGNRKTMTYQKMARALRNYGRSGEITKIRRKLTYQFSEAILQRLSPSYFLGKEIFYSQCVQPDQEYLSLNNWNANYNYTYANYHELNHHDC
# Summary of the method: as §1
# ELF4 = ELF4 (Homo sapiens, UniProt Q99607 1-663); conditions: protein: recombinant; tags: N-terminal GST; dsDNA, one strand shown
# Sequence of ELF4 (Q99607 whole entry): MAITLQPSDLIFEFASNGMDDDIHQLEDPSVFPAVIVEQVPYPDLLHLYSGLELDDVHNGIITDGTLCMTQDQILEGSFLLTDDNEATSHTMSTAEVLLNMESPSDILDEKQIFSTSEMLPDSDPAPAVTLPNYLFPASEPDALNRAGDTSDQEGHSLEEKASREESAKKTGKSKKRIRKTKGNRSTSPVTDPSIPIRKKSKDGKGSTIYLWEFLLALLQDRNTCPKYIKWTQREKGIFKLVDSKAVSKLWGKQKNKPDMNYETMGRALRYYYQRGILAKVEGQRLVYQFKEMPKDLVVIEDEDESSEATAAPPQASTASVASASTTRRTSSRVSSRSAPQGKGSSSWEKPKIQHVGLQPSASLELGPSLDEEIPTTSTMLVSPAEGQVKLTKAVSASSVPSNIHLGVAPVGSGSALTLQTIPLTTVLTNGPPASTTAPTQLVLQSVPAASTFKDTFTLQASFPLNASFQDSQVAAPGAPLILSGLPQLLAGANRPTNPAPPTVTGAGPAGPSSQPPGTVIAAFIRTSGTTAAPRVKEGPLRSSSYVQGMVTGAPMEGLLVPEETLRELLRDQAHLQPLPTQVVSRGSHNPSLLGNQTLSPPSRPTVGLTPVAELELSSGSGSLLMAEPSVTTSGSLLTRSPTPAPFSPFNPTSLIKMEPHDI
# Summary of the method: as §1
# ELK4 = molecular target: T9, ELK4 (Homo sapiens, UniProt P28324-2 1-405); conditions: protein: recombinant; tags: N-terminal GST; dsDNA, one strand shown
# T9 sequence: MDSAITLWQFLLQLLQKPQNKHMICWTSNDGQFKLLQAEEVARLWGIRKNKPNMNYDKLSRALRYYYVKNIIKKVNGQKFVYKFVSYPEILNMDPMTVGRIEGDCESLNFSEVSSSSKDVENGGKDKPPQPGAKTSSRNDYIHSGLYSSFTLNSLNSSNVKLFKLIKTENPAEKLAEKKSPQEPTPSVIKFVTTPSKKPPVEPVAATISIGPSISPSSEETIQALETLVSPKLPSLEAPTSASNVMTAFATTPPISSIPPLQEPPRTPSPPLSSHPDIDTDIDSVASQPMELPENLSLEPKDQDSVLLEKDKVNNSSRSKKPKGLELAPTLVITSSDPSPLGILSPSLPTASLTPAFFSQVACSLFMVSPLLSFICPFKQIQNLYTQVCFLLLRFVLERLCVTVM
# Summary of the method: as §1
# ETV2 = molecular target: T10, ETV2 (Homo sapiens, UniProt O00321 1-342); conditions: protein: recombinant; tags: N-terminal GST; dsDNA, one strand shown
# T10 sequence: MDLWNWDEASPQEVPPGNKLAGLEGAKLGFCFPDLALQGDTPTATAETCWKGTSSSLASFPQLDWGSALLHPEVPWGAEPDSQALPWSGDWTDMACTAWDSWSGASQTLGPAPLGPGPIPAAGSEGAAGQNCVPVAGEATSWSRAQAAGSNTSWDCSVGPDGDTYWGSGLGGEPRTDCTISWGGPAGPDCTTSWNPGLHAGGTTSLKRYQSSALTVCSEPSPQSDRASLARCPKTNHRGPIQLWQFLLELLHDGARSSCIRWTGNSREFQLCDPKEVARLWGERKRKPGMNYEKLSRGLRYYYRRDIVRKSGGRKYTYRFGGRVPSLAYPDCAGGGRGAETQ
# Summary of the method: as §1
# ELF3 = molecular target: T11, ELF3 (Homo sapiens, UniProt P78545 1-371); conditions: protein: recombinant; tags: N-terminal GST; dsDNA, one strand shown
# T11 sequence: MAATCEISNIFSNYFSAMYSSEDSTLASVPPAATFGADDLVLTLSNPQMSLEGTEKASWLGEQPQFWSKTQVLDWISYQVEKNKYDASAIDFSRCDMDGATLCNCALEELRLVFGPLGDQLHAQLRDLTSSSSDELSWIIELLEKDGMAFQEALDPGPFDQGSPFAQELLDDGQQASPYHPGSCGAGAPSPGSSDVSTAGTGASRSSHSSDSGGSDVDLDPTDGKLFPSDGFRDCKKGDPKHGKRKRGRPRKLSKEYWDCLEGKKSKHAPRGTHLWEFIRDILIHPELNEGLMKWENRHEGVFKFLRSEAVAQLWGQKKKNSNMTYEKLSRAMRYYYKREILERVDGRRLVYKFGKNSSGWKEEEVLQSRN
# Summary of the method: as §1
# CRX = CRX (Homo sapiens, UniProt O43186 1-299); conditions: protein: recombinant; tags: N-terminal GST; dsDNA, one strand shown
# Sequence of CRX (O43186 whole entry): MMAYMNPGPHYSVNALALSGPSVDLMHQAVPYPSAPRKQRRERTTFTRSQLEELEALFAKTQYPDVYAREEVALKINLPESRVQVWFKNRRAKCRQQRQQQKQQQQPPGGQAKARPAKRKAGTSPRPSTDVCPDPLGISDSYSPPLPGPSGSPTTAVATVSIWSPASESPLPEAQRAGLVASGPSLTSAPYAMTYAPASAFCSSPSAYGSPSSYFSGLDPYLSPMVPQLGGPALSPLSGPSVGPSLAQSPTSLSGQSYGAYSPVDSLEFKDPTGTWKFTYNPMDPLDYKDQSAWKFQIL
# Summary of the method: as §1
# ETV1 = ETV1 (Homo sapiens, UniProt P50549 1-477); conditions: protein: recombinant; tags: N-terminal GST; dsDNA, one strand shown
# Sequence of ETV1 (P50549 whole entry): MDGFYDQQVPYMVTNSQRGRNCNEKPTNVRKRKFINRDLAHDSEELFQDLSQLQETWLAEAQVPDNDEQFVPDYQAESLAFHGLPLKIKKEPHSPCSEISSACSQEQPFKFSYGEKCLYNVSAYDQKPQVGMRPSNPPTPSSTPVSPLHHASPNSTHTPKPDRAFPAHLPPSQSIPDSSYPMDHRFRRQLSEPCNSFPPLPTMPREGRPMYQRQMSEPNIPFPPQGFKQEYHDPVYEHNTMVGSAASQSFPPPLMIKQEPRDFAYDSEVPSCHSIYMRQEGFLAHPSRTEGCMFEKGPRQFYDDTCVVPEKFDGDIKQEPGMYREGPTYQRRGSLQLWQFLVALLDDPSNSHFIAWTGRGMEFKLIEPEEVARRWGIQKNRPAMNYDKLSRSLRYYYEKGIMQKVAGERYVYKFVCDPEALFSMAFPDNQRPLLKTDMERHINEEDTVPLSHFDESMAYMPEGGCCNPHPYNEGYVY
# Summary of the method: as §1
sequence,measurement,setting,value
ACTATG,binding signal,FLI1,"1.23 fold enrichment (6-mer frequency, TF over GST control)"
same,binding signal,ELK1,"1.28 fold enrichment (6-mer frequency, TF over GST control)"
same,binding signal,GABPA,"1.37 fold enrichment (6-mer frequency, TF over GST control)"
same,binding signal,ERG,"1.19 fold enrichment (6-mer frequency, TF over GST control)"
same,binding signal,ELF1,"1.21 fold enrichment (6-mer frequency, TF over GST control)"
same,binding signal,EHF,"1.25 fold enrichment (6-mer frequency, TF over GST control)"
same,binding signal,SPI1,"1.14 fold enrichment (6-mer frequency, TF over GST control)"
same,binding signal,SPIB,"1.31 fold enrichment (6-mer frequency, TF over GST control)"
same,binding signal,ELK3,"1.2 fold enrichment (6-mer frequency, TF over GST control)"
same,binding signal,FEV,"1.21 fold enrichment (6-mer frequency, TF over GST control)"
same,binding signal,ETV5,"1.19 fold enrichment (6-mer frequency, TF over GST control)"
same,binding signal,HSF1,"1.09 fold enrichment (6-mer frequency, TF over GST control)"
same,binding signal,SPIC,"1.37 fold enrichment (6-mer frequency, TF over GST control)"
same,binding signal,ELF4,"1.26 fold enrichment (6-mer frequency, TF over GST control)"
same,binding signal,ELK4,"1.08 fold enrichment (6-mer frequency, TF over GST control)"
same,binding signal,ETV2,"1.24 fold enrichment (6-mer frequency, TF over GST control)"
same,binding signal,ELF3,"1.09 fold enrichment (6-mer frequency, TF over GST control)"
same,binding signal,CRX,"1.02 fold enrichment (6-mer frequency, TF over GST control)"
same,binding signal,ETV1,"1.24 fold enrichment (6-mer frequency, TF over GST control)"
